In ChEMBL document CHEMBL3988442, “University of Dundee, Small-Polar-MMV Screening Library” (2021):
For some of these results: Results with a measured potency or affinity are listed apart.

How the values were obtained:
Design in all cases: scale not given: direction of the effect not stated beside the values
[1] = molecular target: Protein translocase subunit SecA (Escherichia coli (strain K12)) (UniProt P10408); assay: Assay to Identify E. coli SecA ATPase Inhibitors; type: functional; details: 30 µM
[2] = molecular target: T1, Ubiquitin-activating enzyme e1, putative (Leishmania donovani (strain BPK282A1)) (UniProt E9BSI1); assay: Leishmania donovani Ubiquitin Activating Enzyme (LdE1); type: functional; details: 30 µM
T1 sequence (whole entry): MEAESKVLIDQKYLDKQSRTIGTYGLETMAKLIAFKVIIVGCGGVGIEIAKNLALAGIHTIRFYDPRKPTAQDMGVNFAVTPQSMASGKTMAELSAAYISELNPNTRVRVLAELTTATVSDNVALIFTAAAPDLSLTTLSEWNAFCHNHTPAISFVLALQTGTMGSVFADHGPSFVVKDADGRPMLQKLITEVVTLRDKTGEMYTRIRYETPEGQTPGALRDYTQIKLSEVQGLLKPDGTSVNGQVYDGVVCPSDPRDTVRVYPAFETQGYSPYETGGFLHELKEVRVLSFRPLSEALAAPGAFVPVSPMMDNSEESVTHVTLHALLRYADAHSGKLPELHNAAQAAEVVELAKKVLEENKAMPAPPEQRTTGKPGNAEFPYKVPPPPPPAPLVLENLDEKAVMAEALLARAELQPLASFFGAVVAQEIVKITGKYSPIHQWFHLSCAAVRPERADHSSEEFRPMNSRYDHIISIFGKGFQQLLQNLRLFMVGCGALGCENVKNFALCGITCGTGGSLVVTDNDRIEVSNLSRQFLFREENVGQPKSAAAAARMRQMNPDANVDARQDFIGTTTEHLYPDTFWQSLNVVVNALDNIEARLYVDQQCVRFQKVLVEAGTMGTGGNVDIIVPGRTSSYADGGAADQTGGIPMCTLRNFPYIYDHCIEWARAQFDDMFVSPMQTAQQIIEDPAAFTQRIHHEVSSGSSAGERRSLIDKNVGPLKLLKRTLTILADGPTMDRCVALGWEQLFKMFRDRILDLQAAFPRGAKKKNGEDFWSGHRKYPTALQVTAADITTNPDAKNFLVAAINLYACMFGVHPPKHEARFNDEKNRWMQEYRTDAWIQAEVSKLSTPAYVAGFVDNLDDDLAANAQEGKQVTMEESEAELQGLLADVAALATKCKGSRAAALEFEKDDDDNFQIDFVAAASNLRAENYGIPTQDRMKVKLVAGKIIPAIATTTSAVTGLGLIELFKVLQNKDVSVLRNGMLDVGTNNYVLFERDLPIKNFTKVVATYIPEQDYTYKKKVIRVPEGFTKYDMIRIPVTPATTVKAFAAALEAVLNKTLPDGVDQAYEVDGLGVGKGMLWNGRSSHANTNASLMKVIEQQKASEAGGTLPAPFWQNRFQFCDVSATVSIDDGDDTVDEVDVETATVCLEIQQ

[3] = molecular target: AMP-activated protein kinase, AMPK (Homo sapiens) (UniProt P54646+O43741+P54619+Q9UGJ0+Q9Y478+Q13131+Q9UGI9); assay: AMP-dependent Kinase enzyme assay. An in vitro enzyme assay that detects ADP turnover that is directly proportional to AMPK activity. This uses naive AMPK that is activated during the assay with MK-8722; type: functional; details: 30 µM
[4] = molecular target: Sialic acid-binding Ig-like lectin 9 (Homo sapiens) (UniProt Q9Y336); assay: Hs-Siglec9 ALPHAscreen SOP 20170721; details: 10 µM
Trypanosoma cruzi = assay: Trypanosoma cruzi phosphomannomutase and mannose-1-phosphate guanylyltransferase assay; type: functional; details: 10 µM
[5] = molecular target: T2, Arginase-2, mitochondrial (Homo sapiens) (UniProt P78540); assay: in vitro enzyme assay to detect the production of urea directly proportional to the activity of Arginase II; type: functional; details: 33.3 µM; also: in the data most compounds retested in dose-response had high values
T2 sequence (whole entry): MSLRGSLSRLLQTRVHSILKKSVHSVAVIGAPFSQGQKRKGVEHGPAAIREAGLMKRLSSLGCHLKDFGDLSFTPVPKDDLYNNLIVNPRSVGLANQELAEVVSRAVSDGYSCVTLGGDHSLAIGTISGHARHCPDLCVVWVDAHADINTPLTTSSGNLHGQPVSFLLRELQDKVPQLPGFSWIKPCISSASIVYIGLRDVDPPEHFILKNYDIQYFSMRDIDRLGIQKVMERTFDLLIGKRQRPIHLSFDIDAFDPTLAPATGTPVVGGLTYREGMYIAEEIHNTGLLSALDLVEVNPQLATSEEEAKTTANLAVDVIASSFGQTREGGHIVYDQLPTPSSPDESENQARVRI

[6] = molecular target: T3, Proteasome subunit beta (Trypanosoma cruzi) (UniProt O96673); assay: Trypanosoma cruzi proteasome chymotrypsin-like activity (TcProtChymo) assay.; also: in the data most compounds retested in dose-response had high values; type: functional; details: 9.37 µM
T3 sequence (whole entry): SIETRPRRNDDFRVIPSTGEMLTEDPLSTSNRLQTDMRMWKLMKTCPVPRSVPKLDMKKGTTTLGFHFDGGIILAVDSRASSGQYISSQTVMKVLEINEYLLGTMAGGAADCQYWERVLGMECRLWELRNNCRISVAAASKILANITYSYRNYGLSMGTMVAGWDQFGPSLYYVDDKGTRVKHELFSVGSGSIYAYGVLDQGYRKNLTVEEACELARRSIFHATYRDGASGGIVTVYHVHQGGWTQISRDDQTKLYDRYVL

Homo sapiens = species: Homo sapiens; assay: To identify inhibition of the IFN signalling (Jak-Stat) pathway via expression of an eGFP reporter gene under the control of an IFN-stimulated response element (ISRE) containing MxA promoter.; type: functional; details: 30 µM
[7] = molecular target: T4, Tyrosyl-tRNA synthetase, putative (Trypanosoma cruzi (strain CL Brener)) (UniProt Q4DSP6); assay: Trypanosoma cruzi tyrosyl tRNA synthetase (TcYRS) _High Tyrosine SOP; type: functional; details: 30 µM; also: in the data most compounds retested in dose-response had high values
T4 sequence (whole entry): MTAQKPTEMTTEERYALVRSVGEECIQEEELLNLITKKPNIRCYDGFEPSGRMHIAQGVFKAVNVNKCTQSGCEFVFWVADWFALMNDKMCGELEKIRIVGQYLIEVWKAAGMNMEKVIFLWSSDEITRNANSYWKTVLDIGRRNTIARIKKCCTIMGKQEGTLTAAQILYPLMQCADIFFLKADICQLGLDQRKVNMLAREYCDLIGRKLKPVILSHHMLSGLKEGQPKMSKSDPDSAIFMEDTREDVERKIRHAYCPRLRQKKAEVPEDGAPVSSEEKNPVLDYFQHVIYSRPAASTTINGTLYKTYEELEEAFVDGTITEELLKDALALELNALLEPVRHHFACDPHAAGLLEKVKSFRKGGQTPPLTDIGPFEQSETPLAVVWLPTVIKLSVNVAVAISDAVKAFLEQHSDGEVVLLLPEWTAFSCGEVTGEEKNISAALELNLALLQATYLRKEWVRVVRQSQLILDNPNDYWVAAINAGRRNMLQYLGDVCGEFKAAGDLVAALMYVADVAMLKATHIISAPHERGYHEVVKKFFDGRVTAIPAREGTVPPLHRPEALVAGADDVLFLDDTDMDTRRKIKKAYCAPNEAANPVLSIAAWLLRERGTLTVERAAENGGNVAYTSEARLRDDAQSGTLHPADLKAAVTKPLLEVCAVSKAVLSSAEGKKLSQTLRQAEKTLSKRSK

[8] = molecular target: T4, Tyrosyl-tRNA synthetase, putative (Trypanosoma cruzi (strain CL Brener)); assay: Trypanosoma cruzi tyrosyl tRNA synthetase (TcYRS) SOP; type: functional; details: 30 µM
[9] = molecular target: Chromo domain-containing protein 1 (Saccharomyces cerevisiae (strain ATCC 204508 / S288c) (Baker's yeast)) (UniProt P32657); assay: ScCHD-1 Enzyme Inhibition Assay; type: functional; details: 30 µM; also: in the data most compounds retested in dose-response had high values
Chain of Chromo domain-containing protein 1 (Saccharomyces cerevisiae (strain ATCC 204508 / S288c) (Baker's yeast)) (P32657 whole entry, the tested form may be a part): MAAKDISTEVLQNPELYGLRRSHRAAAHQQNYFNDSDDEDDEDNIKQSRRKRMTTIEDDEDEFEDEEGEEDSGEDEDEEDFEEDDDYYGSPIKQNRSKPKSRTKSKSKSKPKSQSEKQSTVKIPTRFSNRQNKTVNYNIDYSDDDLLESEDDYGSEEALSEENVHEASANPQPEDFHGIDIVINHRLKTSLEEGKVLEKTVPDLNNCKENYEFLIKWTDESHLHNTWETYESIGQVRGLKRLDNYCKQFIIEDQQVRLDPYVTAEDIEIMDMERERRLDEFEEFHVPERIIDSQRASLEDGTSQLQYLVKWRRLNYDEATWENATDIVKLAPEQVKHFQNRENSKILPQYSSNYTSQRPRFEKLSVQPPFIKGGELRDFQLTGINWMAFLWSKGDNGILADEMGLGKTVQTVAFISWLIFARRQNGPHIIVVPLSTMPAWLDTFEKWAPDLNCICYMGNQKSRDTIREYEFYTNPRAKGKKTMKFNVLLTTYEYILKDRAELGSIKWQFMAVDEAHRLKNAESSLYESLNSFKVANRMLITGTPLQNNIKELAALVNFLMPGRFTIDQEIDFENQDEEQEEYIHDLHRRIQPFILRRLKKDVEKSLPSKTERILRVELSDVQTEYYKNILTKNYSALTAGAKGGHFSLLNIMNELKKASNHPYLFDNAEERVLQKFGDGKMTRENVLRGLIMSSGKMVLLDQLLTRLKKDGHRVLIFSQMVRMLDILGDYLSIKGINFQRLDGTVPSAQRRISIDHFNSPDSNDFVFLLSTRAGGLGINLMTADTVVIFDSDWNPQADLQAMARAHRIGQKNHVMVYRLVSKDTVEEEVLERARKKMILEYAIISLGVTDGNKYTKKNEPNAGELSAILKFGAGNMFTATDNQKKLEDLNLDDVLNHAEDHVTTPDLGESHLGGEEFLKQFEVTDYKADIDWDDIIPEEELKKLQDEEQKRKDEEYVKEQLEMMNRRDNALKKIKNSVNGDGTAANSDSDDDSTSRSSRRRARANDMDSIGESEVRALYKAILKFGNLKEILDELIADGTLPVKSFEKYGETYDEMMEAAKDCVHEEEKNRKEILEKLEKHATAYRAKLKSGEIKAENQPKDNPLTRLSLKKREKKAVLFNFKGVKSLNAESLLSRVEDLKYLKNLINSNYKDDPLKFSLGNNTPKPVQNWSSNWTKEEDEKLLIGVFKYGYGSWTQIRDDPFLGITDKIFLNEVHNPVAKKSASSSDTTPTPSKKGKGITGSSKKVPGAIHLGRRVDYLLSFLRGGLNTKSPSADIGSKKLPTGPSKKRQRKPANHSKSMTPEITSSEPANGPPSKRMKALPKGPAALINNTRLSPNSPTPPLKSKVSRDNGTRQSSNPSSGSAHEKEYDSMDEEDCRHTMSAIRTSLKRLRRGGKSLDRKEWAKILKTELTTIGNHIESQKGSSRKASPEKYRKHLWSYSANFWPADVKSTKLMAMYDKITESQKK

Chain of Protein translocase subunit SecA (Escherichia coli (strain K12)) (P10408 whole entry): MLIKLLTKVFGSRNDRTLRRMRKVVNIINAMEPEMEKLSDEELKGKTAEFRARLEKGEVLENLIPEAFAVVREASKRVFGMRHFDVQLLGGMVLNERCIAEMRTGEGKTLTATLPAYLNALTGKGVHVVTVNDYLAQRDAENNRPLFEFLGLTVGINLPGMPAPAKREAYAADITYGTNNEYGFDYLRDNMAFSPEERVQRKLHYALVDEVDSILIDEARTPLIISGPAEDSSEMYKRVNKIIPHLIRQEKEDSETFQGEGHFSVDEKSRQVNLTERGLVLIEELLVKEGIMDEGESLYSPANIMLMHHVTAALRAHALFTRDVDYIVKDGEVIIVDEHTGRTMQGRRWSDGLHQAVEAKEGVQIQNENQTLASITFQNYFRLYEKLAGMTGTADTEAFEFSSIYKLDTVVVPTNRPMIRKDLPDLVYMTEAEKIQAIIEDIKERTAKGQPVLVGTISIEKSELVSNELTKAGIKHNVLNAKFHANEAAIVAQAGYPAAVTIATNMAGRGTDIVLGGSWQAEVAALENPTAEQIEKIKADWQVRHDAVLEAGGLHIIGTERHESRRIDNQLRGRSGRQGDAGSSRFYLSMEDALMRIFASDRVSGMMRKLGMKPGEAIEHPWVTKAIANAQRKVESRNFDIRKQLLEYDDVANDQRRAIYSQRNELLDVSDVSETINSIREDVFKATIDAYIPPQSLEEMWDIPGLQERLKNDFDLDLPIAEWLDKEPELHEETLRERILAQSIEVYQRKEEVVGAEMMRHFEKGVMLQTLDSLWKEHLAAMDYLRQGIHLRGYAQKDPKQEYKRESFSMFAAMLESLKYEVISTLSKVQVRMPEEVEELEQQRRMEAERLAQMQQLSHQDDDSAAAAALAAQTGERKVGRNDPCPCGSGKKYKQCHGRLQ
Chain of Sialic acid-binding Ig-like lectin 9 (Homo sapiens) (Q9Y336 whole entry): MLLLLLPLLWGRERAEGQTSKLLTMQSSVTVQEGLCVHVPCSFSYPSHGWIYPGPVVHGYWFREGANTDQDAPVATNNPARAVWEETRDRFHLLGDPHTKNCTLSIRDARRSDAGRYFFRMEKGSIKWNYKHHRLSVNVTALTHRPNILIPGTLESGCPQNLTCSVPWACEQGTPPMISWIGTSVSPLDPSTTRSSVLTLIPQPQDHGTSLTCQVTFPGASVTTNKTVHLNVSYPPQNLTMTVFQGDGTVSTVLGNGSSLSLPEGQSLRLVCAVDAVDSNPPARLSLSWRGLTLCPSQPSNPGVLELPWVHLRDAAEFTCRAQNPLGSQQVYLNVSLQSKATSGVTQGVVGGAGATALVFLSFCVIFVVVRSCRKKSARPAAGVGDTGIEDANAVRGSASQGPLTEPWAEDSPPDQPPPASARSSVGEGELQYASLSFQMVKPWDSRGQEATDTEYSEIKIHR

| Compound | Percent Effect [1] [%] | Percent Effect [2] [%] | Percent Effect [3] [%] | Percent Effect [4] [%] | Percent Effect (Trypanosoma cruzi) [%] | Percent Effect [5] [%] | Percent Effect [6] [%] | Percent Effect (Homo sapiens) [%] | Percent Effect [7] [%] | Percent Effect [8] [%] | Percent Effect [9] [%] |
| --- | --- | --- | --- | --- | --- | --- | --- | --- | --- | --- | --- |
| Cc1ncc(C)c(N2CCCC(CO)(Cc3cccc(Cl)c3)C2)n1 (stereo not given) | -3.59 | 13 | 3.66 | 15.9 | 5.61 | 9.65 | 13.1 | 34 | 7.53 | 13.6 | -6.49 |
| CC(C)NC(=O)COc1nc(C(C)(C)C)no1 | -4.03 | 13.5 | -3.54 | 27.8 | 5.21 | 0.952 | 4.31 | -3.96 | -0.529 | 4.88 | -3.56 |
| O=C(c1ccc(-n2cccn2)nc1)N1CCCN(c2cccnn2)CC1 | -2.01 | 0 | 6.8 | -1.08 | -6.76 | 1.47 | 13 | -7.18 | -0.952 | 0 | -11.3 |
| Cc1nn(C)c(Cl)c1C1CCCN1CC(=O)NCc1ccccn1 (stereo not given) | -0.227 | 1.27 | 8.81 | -1.21 | 0.513 | -0.215 | 12.2 | 22.5 | 4.17 | 10.1 | 3 |
| O=C1[C@@H]2CCN(Cc3ccoc3)C[C@@H]2OCCN1Cc1cccnc1 | -4.73 | 13.3 | 6.25 | 5.81 | -2.76 | -0.699 | 11.4 | -11.6 | 4.25 | 1.28 | 1.76 |
| Cc1cccc(-c2nc(CN(Cc3cccs3)CC3CCCO3)no2)c1 (stereo not given) | -1.96 | -51.9 | 2.38 | -0.778 | 0.103 | 4.95 | 7.72 | 25.8 | -7.29 | -17.7 | -15.2 |
| Cc1nc(CCNC(=O)N2CCC(Cc3cnn(C)c3)C2)cs1 (stereo not given) | -5.52 | 2.63 | 9.75 | 4.12 | -0.682 | 116 | 19.9 | -10.1 | 2.13 | 5.2 | -2.02 |
| CC(=O)c1ccc(C(=O)NCCCOC(C)c2ccccc2)s1 (stereo not given) | -1.12 | 7.89 | 0.104 | -8.61 | 1.07 | -8.28 | 13.9 | 21.8 | -3.19 | 10.4 | -1.78 |
| CN(C)CCN1CCO[C@@H]2CN(C(=O)c3cccs3)CC[C@@H]2C1 | -2.95 | 10.8 | 3.88 | 2.08 | -1.27 | -1.59 | 20.3 | 5.44 | 1.08 | 12.8 | -1.74 |
| Cc1nc(C2CCCN2C(=O)c2cc3c(s2)CCCC3)no1 (stereo not given) | -3.05 | 0 | 2.69 | 3.43 | 3.95 | 4.98 | 3.51 | 5.26 | -0.49 | 0 | 5.53 |
| N#Cc1ccc(CNCC(C(=O)N2CCOCC2)c2ccccc2)cc1 (stereo not given) | -2.65 | 10.4 | -4.88 | 7.63 | 2.06 | -75.9 | 4.16 | -2.22 | 4.3 | 13.6 | -3.12 |
| COCCN1CCOCC2(CCCN(Cc3ccc(C)o3)C2)C1 (stereo not given) | -2.04 | 13.3 | 0.538 | -2.47 | 5.6 | -42.1 | 8.55 | -12.1 | 3.12 | 2.5 | -9.46 |
| COCC1c2c(cnn2C)CCN1Cc1ccc(F)cc1 (stereo not given) | -4.38 | -2.7 | 1.18 | -3.56 | -2.93 | 1.25 | 5.66 | -1.22 | 5.94 | 8.54 | 2.82 |
| CN(Cc1ccc2c(c1)OCO2)Cc1nc2c(cnn2C)c(=O)[nH]1 | -3.58 | 5.26 | 0.733 | -4.42 | 0.467 | -4.32 | -0.592 | 4.07 | 8.37 | 6.17 | -3.9 |
| CCn1c(C)nnc1CN(C)C1CCN(CCn2cccn2)C1 (stereo not given) | -1.14 | 15.6 | 0.0585 | -11.5 | -0.686 | -1.05 | 17.9 | 20.6 | 14.3 | 23.5 | -17.4 |
| CC(CNCc1ccc(Cl)c(Cl)c1)Oc1ccccn1 (stereo not given) | -2.19 | 12 | 0.69 | -3.31 | 4.91 | -7.22 | 20.5 | 26.5 | 6.35 | 10.3 | -11.8 |
| Cc1ccc(F)c(C(=O)N2CCN(S(C)(=O)=O)[C@@H](C)C2)c1 | -1.54 | 2.74 | 5.45 | 3.05 | 6.86 | -1.82 | 8.7 | 8.46 | -2.15 | 5 | -2.13 |
| CC(C)N1CCc2c(C#N)c(NCc3ccco3)n3cnnc3c2C1 | -3.81 | 7.89 | 6.37 | -3.12 | -3.8 | 3.55 | 15.4 | -16.1 | 1.06 | 7.79 | -9.63 |
| CC(C)n1cc(S(=O)(=O)N2CCCCC2)cn1 | -5.5 | 14.7 | -5.08 | 14.1 | 0.393 | -2.29 | 15.7 | 2.73 | 6.35 | 15.4 | -8.47 |
| Cc1nc(C2CCN(C(=O)c3cccnc3)CC2)c2sccn12 | -1.59 | 1.35 | 6.93 | 4.07 | 3.36 | 3.48 | 7.8 | -15.3 | 2.15 | 6.49 | -6.97 |
